Source: PubChem BioAssay
Values joined by “and” are separate entries in the source; they are usually repeats but may differ in a detail not shown here. Equal values may be shown once. Inconclusive results are not listed. For some of these results: Measured potencies and affinities stand elsewhere. Active and inactive are the calls of the source. Unless noted, no rule for the calls is given here.

Experiments:
[1] = molecular target: 6-phosphogluconate dehydrogenase, decarboxylating (Homo sapiens) (UniProt P52209); experiment: 6PGD enzyme inhibitors, primary screen, biochemical, human, recombinant enzyme, NADPH absorbance (AID 1159550;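 active = at least 20% inhibition of 6-phosphogluconate dehydrogenase activity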); conditions: recombinant 6PGD, NADPH absorbance 341 nm; at 10 µM; stronger effect = higher value
Sequence of 6-phosphogluconate dehydrogenase, decarboxylating (Homo sapiens) (P52209 whole entry, looked up, the tested form may be a part): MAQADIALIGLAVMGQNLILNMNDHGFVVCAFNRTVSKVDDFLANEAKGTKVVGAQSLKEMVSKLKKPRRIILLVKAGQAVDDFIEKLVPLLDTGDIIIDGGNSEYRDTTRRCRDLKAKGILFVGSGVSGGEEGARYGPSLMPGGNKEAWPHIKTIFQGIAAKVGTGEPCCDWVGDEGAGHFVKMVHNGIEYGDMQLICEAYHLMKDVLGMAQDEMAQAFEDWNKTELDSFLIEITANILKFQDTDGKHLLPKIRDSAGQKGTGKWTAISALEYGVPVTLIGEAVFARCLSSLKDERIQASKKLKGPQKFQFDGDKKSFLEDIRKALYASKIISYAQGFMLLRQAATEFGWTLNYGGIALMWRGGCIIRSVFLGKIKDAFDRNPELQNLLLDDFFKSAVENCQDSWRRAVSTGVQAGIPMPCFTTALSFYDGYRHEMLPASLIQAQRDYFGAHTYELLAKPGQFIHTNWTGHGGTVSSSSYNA

[2] = molecular target: Mitogen-activated protein kinase 7 (Homo sapiens) (UniProt Q13164); experiment: ERK5 transactivation activators in reporter cells, primary screen, cell-based, HTS (AID 1508626;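 active = luciferase signal above three times the same-plate solvent-only control wells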;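 also: luciferase driven by Gal4-ERK5 fusion binding five Gal4 sites before minimal TATA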); conditions: HeLa Gal4-ERK5 transactivation, 18 h, at 5 µM, stronger effect = higher value
Sequence of Mitogen-activated protein kinase 7 (Homo sapiens) (Q13164 whole entry, looked up, the tested form may be a part): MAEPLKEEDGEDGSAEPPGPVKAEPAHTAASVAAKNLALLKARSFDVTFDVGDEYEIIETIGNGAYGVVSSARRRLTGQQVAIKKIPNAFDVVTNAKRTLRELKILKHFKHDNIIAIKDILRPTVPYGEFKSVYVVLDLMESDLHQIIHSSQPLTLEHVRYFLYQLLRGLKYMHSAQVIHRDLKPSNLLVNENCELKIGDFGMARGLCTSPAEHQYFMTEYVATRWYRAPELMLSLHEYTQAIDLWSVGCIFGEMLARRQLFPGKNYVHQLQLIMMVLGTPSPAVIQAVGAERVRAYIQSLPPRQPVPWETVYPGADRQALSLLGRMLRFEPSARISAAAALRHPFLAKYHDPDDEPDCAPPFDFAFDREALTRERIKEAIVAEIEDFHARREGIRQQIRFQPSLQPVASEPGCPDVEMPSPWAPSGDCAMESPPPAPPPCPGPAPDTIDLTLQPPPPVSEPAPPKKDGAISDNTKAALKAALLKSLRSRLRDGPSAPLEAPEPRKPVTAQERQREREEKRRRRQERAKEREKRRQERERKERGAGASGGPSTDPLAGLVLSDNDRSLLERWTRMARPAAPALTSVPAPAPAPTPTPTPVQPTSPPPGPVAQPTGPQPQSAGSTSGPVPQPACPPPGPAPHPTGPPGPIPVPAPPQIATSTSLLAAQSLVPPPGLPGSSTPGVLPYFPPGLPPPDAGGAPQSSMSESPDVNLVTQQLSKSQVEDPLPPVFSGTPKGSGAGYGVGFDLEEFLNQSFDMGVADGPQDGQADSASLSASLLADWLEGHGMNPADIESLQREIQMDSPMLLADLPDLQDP

[3] = mitochondrial permeability transition inhibitors (AID 1580); conditions: isolated mitochondria, permeability transition inhibition
[4] = polyglutamine-triggered caspase-3 activation inhibitors, cell-based (AID 1583); conditions: polyglutamine-induced caspase-3 activation, cell assay; stronger effect = higher value;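 tested at 10 µM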
[5] = suppressors of polyQ aggregation in yeast, 75Q-TubU reporter (AID 1593); conditions: Yeast 75Q polyglutamine aggregation reporter
[6] = rescue of polyQ-huntingtin neuronal dysfunction in worms, whole organism, C. elegans mechanosensory neurons, N-terminal huntingtin (AID 1599); conditions: touch response, stronger effect = higher value
[7] = inhibitors of mitochondrial cytochrome c release, biochemical, purified mitochondria (AID 1603); conditions: stronger effect = lower value;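 also: mouse liver mitochondria challenged with calcium chloride; signal normalized to the plate average as 100%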
[8] = inhibitors of polyQ protein aggregation (AID 1604); conditions: polyglutamine-induced protein aggregation inhibition assay; stronger effect = higher value; tested at 2.5 µM
[9] = protection against mutant huntingtin cytotoxicity, PC12 cells, LDH release (AID 1610); conditions: PC12 mutant huntingtin toxicity, final LDH at 4 uM, stronger effect = lower value
[10] = enhancers of glutamate uptake in motor neurons, MN-1 cell line (AID 1612); conditions: MN-1 motor neuron cells, stronger effect = higher value;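 also: tested at 1 µM final; 0% = mean of DMSO vehicle wells on each plate; positive means more glutamate uptake than control and negative means less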
[11] = suppressors of polyglutamine aggregation in yeast, 75Q-TubH (AID 1616); conditions: S. cerevisiae 75Q-TubH polyglutamine aggregation suppression; stronger effect = higher value
[12] = molecular target: ATP-dependent translocase ABCB1 (Homo sapiens) (UniProt P08183); experiment: MDR1 (ABCB1) efflux transporter inhibition, cell-based (AID 377; in the data active = fluorescence slope change above about 50%); conditions: MDR1-expressing cells, fluorescent substrate accumulation slope; stronger effect = higher value; concentration not given here
Sequence of ATP-dependent translocase ABCB1 (Homo sapiens) (P08183 whole entry, looked up): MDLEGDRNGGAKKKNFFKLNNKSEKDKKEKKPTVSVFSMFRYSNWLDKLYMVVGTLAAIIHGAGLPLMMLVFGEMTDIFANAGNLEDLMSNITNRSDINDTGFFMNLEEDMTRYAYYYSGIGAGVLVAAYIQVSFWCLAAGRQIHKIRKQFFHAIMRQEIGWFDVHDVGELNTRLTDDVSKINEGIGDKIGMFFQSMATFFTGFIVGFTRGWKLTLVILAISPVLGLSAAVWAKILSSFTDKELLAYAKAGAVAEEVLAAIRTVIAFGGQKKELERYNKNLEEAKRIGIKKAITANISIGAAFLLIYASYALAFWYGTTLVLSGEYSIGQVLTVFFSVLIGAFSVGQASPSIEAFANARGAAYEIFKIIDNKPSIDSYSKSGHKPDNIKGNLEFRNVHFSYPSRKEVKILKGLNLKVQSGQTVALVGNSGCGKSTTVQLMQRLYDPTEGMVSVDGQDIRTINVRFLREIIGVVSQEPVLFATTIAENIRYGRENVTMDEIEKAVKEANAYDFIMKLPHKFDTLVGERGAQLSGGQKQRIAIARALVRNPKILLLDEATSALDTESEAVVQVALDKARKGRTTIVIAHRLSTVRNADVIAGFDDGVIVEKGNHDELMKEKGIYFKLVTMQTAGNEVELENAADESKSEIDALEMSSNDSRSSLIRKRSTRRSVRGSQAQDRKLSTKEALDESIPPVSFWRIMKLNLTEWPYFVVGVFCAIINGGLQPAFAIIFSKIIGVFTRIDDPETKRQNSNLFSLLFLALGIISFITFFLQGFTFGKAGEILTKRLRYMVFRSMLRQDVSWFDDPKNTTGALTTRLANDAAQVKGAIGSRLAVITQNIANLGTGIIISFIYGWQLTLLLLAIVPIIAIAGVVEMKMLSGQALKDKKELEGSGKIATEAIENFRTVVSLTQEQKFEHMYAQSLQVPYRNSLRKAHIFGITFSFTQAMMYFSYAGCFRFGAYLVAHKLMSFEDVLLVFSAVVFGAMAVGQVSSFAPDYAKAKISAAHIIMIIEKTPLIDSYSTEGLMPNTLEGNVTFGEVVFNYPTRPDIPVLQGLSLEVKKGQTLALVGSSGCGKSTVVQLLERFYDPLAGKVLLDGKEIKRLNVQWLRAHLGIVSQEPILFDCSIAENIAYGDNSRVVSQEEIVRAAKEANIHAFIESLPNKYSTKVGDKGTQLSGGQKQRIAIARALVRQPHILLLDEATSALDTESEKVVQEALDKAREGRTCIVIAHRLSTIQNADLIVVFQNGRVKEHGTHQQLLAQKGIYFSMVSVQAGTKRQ

[13] = hESC survival regulators, cell-based (AID 493140); conditions: human embryonic stem cell survival screen; stronger effect = higher value;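 also: cells exposed to compounds for four days before counting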
[14] = liver-stage malaria parasite growth inhibition, primary screen, cell-based, HepG2, luciferase luminescence, HepG2 viability (AID 624349; in the data active = parasite load remaining mostly below about 12%, no sharp cut-off; inactive = mostly above about 10%;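 also: 100% = mean of DMSO negative control wells on the same plate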); conditions: P. berghei liver stage in HepG2, luciferase luminescence, concentration not given here; parasite load remaining: stronger effect = lower value; viability: measured here: HepG2 viability without parasites
[15] = antimalarial activity against Dd2 strain (AID 2302;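 active = growth inhibition above 50% at the single 2 µM test dose, taken to imply half-maximal potency below 2 µM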;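 also: 0% = DMSO untreated growth and 100% = chloroquine plus artemisinin killed control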); conditions: P. falciparum Dd2 in RBCs, LDH growth readout, 72 h; at 2 µM; stronger effect = higher value
[16] = HepG2 cytotoxicity, primary screen, cytotoxicity control for P. falciparum antimalarial project, cell-based, ATP luminescence (AID 2303;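 active = inhibition above 50%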;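 also: 0% = DMSO wells and 100% = digitonin-killed cells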); conditions: HepG2 viability, 24-48 h, at 10 µM, stronger effect = higher value
[17] = molecular target: L-lactate dehydrogenase (Plasmodium falciparum (isolate CDC / Honduras)) (UniProt Q27743); experiment: PfLDH activity inhibition – cell lysate, 3D7 strain, counter-screen for P. falciparum growth inhibition project (AID 2304);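 also: 0% = vehicle and 100% = reference inhibitor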; conditions: P. falciparum 3D7 crude extract, LDH APAD/NBT absorbance; at 2 µM; stronger effect = higher value
Sequence of L-lactate dehydrogenase (Plasmodium falciparum (isolate CDC / Honduras)) (Q27743 whole entry, looked up): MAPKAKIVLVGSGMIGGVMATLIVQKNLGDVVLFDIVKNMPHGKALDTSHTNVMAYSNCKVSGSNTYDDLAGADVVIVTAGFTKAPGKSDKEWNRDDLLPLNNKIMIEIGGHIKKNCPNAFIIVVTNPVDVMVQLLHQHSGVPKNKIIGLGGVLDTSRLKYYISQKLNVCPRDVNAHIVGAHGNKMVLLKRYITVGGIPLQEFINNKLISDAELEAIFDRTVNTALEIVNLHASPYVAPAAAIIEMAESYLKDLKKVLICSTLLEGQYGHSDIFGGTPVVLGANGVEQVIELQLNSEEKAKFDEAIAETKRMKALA

[18] = inhibition of 3D7 malaria parasite growth – strain 3D7 (AID 2306);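 also: 0% = DMSO wells and 100% = chloroquine plus artemisinin control wells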; conditions: P. falciparum 3D7 erythrocytic growth, LDH absorbance, 72 h; at 2 µM; stronger effect = higher value
[19] = molecular target: Calcium-dependent protein kinase 1 (Plasmodium falciparum (isolate 3D7)) (UniProt P62344); experiment: PfCDPK1 kinase inhibitors, biochemical, TCAMS library (AID 1159585; cut-off not given, nearly all actives have IC50 up to about 0.98 µM;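 also: inhibitors leave more ATP so luminescence rises with inhibition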); conditions: recombinant PfCDPK1, Kinase-Glo ATP depletion luminescence
Sequence of Calcium-dependent protein kinase 1 (Plasmodium falciparum (isolate 3D7)) (P62344 whole entry, looked up): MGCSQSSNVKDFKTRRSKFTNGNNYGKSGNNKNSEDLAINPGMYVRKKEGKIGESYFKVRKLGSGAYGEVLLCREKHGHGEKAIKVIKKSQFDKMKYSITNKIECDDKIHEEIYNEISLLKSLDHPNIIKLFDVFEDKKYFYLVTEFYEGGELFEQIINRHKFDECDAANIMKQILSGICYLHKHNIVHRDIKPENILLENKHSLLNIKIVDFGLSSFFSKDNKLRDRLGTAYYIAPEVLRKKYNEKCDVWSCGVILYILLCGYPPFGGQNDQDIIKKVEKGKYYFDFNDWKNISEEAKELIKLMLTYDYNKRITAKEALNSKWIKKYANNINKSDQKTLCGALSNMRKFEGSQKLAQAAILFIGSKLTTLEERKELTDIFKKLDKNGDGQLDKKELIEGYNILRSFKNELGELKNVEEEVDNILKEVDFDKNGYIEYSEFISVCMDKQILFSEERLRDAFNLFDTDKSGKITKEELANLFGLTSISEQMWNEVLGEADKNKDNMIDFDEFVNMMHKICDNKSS

[20] = molecular target: Plasmodium falciparum protein kinase 6 (PK6, PF3D7_1337100) (UniProt Q8IDW1); experiment: PfPK6 kinase inhibitors, biochemical, TCAMS library (AID 1159586); conditions: recombinant PfPK6, Kinase-Glo ATP depletion luminescence
Sequence of Plasmodium falciparum protein kinase 6 (PK6, PF3D7_1337100) (Q8IDW1 1-305): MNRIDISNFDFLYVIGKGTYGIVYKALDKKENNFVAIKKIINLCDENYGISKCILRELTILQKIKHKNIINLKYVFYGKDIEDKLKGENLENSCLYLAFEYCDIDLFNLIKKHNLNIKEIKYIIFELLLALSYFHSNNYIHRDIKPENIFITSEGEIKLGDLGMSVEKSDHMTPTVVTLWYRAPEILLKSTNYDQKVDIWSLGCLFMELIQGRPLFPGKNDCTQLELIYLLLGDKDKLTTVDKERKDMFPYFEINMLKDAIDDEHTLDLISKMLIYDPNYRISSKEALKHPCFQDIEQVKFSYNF

[21] = molecular target: Protein kinase 7 (PK7), Plasmodium falciparum 3D7 (PF3D7_0213400) (UniProt Q7YTF7); experiment: inhibition of Plasmodium PK7 catalytic activity – biochemical, TCAMS antimalarial set, Kinase-Glo luminescence (AID 1159587); conditions: recombinant PfPK7, Kinase-Glo ATP depletion luminescence
Sequence of Protein kinase 7 (PK7), Plasmodium falciparum 3D7 (PF3D7_0213400) (Q7YTF7 1-343): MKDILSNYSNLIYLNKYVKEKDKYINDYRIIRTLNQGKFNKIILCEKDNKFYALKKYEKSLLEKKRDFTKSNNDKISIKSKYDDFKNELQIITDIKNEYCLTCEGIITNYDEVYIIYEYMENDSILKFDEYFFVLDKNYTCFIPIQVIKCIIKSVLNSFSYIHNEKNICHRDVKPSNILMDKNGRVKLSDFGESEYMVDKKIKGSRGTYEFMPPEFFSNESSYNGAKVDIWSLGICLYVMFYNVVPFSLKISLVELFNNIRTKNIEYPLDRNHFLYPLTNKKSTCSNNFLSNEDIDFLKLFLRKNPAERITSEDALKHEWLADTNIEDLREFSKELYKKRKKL

[22] = molecular target: Calcium-dependent protein kinase 4 (Plasmodium falciparum (isolate 3D7)) (UniProt Q8IBS5); experiment: PfCDPK4 kinase inhibitors, biochemical, TCAMS library (AID 1159588; cut-off not given, nearly all actives have IC50 up to about 0.91 µM); conditions: recombinant PfCDPK4, Kinase-Glo ATP depletion luminescence
Sequence of Calcium-dependent protein kinase 4 (Plasmodium falciparum (isolate 3D7)) (Q8IBS5 whole entry, looked up): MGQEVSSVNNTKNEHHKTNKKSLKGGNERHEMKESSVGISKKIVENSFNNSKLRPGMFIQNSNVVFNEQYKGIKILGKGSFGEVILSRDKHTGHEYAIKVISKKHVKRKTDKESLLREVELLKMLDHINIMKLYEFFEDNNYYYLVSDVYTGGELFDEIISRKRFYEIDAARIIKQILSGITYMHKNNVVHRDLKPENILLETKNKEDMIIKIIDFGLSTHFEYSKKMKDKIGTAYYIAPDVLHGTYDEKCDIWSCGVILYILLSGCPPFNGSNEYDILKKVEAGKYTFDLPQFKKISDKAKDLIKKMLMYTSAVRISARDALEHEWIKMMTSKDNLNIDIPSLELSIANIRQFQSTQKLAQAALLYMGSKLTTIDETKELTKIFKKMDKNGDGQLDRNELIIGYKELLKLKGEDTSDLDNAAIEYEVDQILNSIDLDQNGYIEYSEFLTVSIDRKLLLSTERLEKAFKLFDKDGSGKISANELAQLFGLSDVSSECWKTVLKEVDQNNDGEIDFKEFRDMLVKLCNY

[23] = system: Aerobactin synthetase IucA (Klebsiella pneumoniae); experiment: IucA aerobactin synthetase inhibitors, biochemical, Tocris library, absorbance (AID 1345561); conditions: purified IucA enzyme assay, absorbance (OD) read-out; stronger effect = lower value;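 tested at 8 µM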;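 also: 100% = enzyme without compound and 0% = no enzyme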
[24] = sensitizers of A549 cells to miR-34 induction, primary screen, imaging, A549 dox-inducible miR-34, nuclei and caspase counts (AID 1347080;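 active = compounds whose cell count with miR-34 switched on is under 0.7 times the count with it off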); conditions: A549 miR-34 inducible, Hoechst nuclei count, 48 h
[25] = viability rescue of complex I mutant cybrids, primary screen, cell-based, galactose medium, ATP luminescence (AID 1645843;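 active = z-score of at least 1.8 in each of two replicates, scored against plate mean and spread of sample wells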;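 also: positive z means more ATP and so rescue of galactose-driven cybrid death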); conditions: complex I mutant cybrid cells, 72 h, stronger effect = higher value
[26] = molecular target: NAD(+) hydrolase SARM1 (Homo sapiens) (UniProt Q6SZW1); experiment: SARM1 TIR NADase inhibitors, cell lysate, NAD-Glo luminescence (AID 1508614;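 active = compound whose remaining NAD level is above about 45 nM, limit read from the data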;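 also: higher remaining NAD means stronger inhibition of SARM1 NADase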); conditions: SAM-TIR HEK293T lysate NADase, at 1 µM, stronger effect = higher value
[27] = measured here: relative caspase fold change +Dox/-Dox
[28] = measured here: total cells with miR-34 induction, stronger effect = lower value
[29] = measured here: total cells without miR-34 induction

SMILES: CC[C@@H](C)C(=O)O[C@H]1[C@H](O)[C@H]2[C@@H](CN3C[C@@H](C)CC[C@H]3[C@@]2(C)O)[C@@H]2C[C@]34O[C@]5(O)[C@@H](OC(=O)[C@@](C)(O)CC)CC[C@@]3(C)[C@@H]5[C@@H](OC(C)=O)[C@@H](OC(C)=O)[C@H]4[C@@]21O
- inhibition [1]: -7.64% (inactive)
- luciferase signal [2]: 108 AU (inactive)

SMILES: COC[C@]12CN(C=O)C3[C@@H]4C(OC)C1[C@]3(C1CC3(O)C(OC)C(O)C4(OC(C)=O)C1C3OC(=O)c1ccccc1)[C@@H](OC)C[C@H]2O (stereo partly drawn)
- inhibition [1]: -2.18% (inactive)
- luciferase signal [2]: 148 AU (inactive)

SMILES: CO[C@@H]1C[C@@H](C[C@H]2CC[C@H](C)[C@H]([C@@H](C)C(=O)O)O2)O[C@]2(O[C@](C)([C@H]3CC[C@@](C)(C4O[C@@H](C5O[C@@](O)(CO)[C@H](C)C[C@@H]5C)C[C@@H]4C)O3)C[C@H]2C)[C@@H]1C (stereo partly drawn)
- EC50 [3]: 175 nM (active)
- inhibition [4]: 49.6%
- score [5]: 0.17
- rescue above control [6]: 2.36
- cytochrome c release ratio [7]: 0.42
- inhibition of aggregation [8]: -0.07%
- normalised LDH release [9]: 0.812
- glutamate uptake change [10]: -43.9%
- aggregation suppression score [11]: 0.0976
- inhibition [1]: 10.1% (inactive)

SMILES: CNC(=O)Oc1cccc2c1OC(C)(C)C2
- inhibition [1]: -14.7% (inactive)
- luciferase signal [2]: 44 AU (inactive)

SMILES: CN1Cc2c(ccc3c2OCO3)[C@@H]2[C@H]1c1cc3c(cc1C[C@@H]2O)OCO3
- fluorescence slope change [12]: 54.5% (active)
- survival [13]: 0.417 (inactive)
- parasite load remaining [14]: 92.6% (inactive)
- viability [14]: 77.6%
- inhibition [1]: 7.55% (inactive)

SMILES: COC(=O)/C=C/C(=O)N[C@@H]1CC[C@@]2(O)[C@H]3Cc4ccc(O)c5c4[C@@]2(CCN3CC2CC2)[C@H]1O5
- growth inhibition [15]: 66% (active)
- inhibition [16]: 9% (inactive)
- inhibition [17]: -2% (inactive)
- growth inhibition [18]: 95% (active)
- outcome [19]: inactive
- outcome [20]: inactive
- outcome [21]: inactive
- outcome [22]: inactive
- remaining activity [23]: 109% (inactive)
- fold change ([24]; stronger effect = lower value): 0.925 (inactive)
- fold change [24, 27]: 0.877
- cell count [24, 28]: 7410
- cell count [24, 29]: 8010
- z-score [25]: -0.405 (inactive)

SMILES: CC[C@H]1CN2CC[C@@H]1C[C@H]2[C@H](O)c1cc[n+]([O-])c2ccc(OC)cc12
- outcome [19]: inactive
- outcome [20]: inactive
- outcome [21]: inactive
- outcome [22]: inactive

SMILES: C[C@@H](CO)NC(=O)[C@@H]1C=C2c3cccc4[nH]cc(c34)C[C@H]2N(C)C1
- inhibition [1]: -3.88% (inactive)
- remaining NAD [26]: 10 nM (inactive)
- luciferase signal [2]: 20 AU (inactive)

SMILES: CC1(C)C(=O)C=C[C@@]2(C)C1=C(O)C(=O)[C@]1(C)[C@@H]2CC[C@@]2(C)[C@H](c3ccoc3)C[C@H]3O[C@]321
- inhibition [1]: 11.8% (inactive)
- luciferase signal [2]: 12 AU (inactive)

SMILES: CC1CC(Cl)CCC1C(=O)OC(C)(C)C (stereo not drawn)
- inhibition [1]: -3.82% (inactive)
- luciferase signal [2]: 40 AU (inactive)

SMILES: CO[C@H]1C[C@H](O[C@H]2CC[C@@]3(C)[C@H](CC[C@@H]4[C@@H]3CC[C@]3(C)[C@@H](C5=CC(=O)OC5)[C@@H](OC(C)=O)C[C@]43O)C2)O[C@@H](C)[C@@H]1O
- inhibition [1]: 5.8% (inactive)
- luciferase signal [2]: 32 AU (inactive)

SMILES: O=C(C=Cc1ccc([N+](=O)[O-])cc1)NC1CCC(CN2CCC(c3c[nH]c4ccccc34)CC2)CC1 (stereo not drawn)
- growth inhibition [15]: 61% (active) and 81% (active)
- inhibition [16]: 30% (inactive) and 34% (inactive)
- inhibition [17]: -3% (inactive)
- growth inhibition [18]: 102% (active) and 101% (active)
- outcome [19]: inactive
- outcome [20]: inactive
- outcome [21]: inactive
- outcome [22]: inactive

SMILES: COc1ccc(CC2c3cc(OC)c(OC)cc3CCN2C)cc1OC (stereo not drawn)
- fluorescence slope change [12]: 206% (active)
- survival [13]: 6.67 (inactive)
- parasite load remaining [14]: 122% (inactive) and 66.2% (inactive)
- viability [14]: 98.7% and 71.4%
- inhibition [1]: -3.74% (inactive)
- fold change ([24]; stronger effect = lower value): 0.878 (inactive)
- fold change [24, 27]: 1.5
- cell count [24, 28]: 9520
- cell count [24, 29]: 10800

SMILES: COC(=O)COc1cc(Cl)c(Cl)cc1Cl
- inhibition [1]: -16.9% (inactive)
- luciferase signal [2]: 92 AU (inactive)

SMILES: C[C@H]1O[C@@H](O[C@H]2[C@@H](O)C[C@H](O[C@H]3[C@@H](O)C[C@H](O[C@H]4CC[C@@]5(C)[C@H](CC[C@@H]6[C@@H]5CC[C@]5(C)[C@@H](C7=CC(=O)OC7)[C@@H](O)C[C@]65O)C4)O[C@@H]3C)O[C@@H]2C)C[C@H](O)[C@@H]1O
- inhibition [1]: -2.27% (inactive)
- luciferase signal [2]: 16 AU (inactive)

SMILES: O=C(O)COc1cc(Cl)c(Cl)cc1Cl
- inhibition [1]: 6.47% (inactive)
- luciferase signal [2]: 60 AU (inactive)

SMILES: CC[C@H]1CN2CC[C@H]1C[C@H]2[C@H](O)c1cc(-c2ccc(SC)cc2)nc2ccc(OC)cc12
- growth inhibition [15]: 99% (active)
- inhibition [16]: 9% (inactive)
- inhibition [17]: -1% (inactive)
- growth inhibition [18]: 98% (active)
- outcome [19]: inactive
- outcome [20]: inactive
- outcome [21]: inactive
- outcome [22]: inactive

SMILES: COc1ccc(OC)c([C@H](O)[C@@H](C)NCc2cc(Cl)ccc2O)c1
- growth inhibition [15]: 99% (active)
- inhibition [16]: 11% (inactive)
- inhibition [17]: 4% (inactive)
- growth inhibition [18]: 97% (active)
- outcome [19]: inactive
- outcome [20]: inactive
- outcome [21]: inactive
- outcome [22]: inactive

SMILES: CNCC(O)c1cc(Cl)c(Cl)cc1C (stereo not drawn)
- growth inhibition [15]: 88% (active)
- inhibition [16]: 0% (inactive)
- inhibition [17]: 2% (inactive)
- growth inhibition [18]: 98% (active)
- outcome [19]: inactive
- outcome [20]: inactive
- outcome [21]: inactive
- outcome [22]: inactive

SMILES: COCCNCc1cccc(-c2ccc(CN(C(=O)Nc3ccccc3)C3CCN(Cc4ccccc4)CC3)cc2)c1
- growth inhibition [15]: 45% (inactive)
- inhibition [16]: 25% (inactive)
- inhibition [17]: -4% (inactive)
- growth inhibition [18]: 101% (active)
- outcome [19]: inactive
- outcome [20]: inactive
- outcome [21]: inactive
- outcome [22]: inactive
